Measured values published in PubChem BioAssay AID1520 (The Scripps Research Institute Molecular Screening Center, 2009).
The list shows a part of the results. Active and inactive are the calls of the source.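 The calls were made as follows: active = cell growth inhibition above the hit limit set in the earlier mutant JAK2 cell screen (cut at about 27% in these data); inactive = the rest.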

Assay: growth loss in parental Ba/F3 cells – cell-based, murine pro-B, CellTiter-Glo luminescence, counter-screen for JAK2V617F inhibitor project (AID 1520);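 also: plate controls were DMSO-treated cells for no effect and JAK Inhibitor I control wells for full effect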
Details: Ba/F3 parental viability, at 5.6 µM, active compounds read high

CN(C)CC1Oc2ccccc2OC1(O)c1ccccc1 (stereo unspecified)
inhibition: 34.6% (active)
